Source: PubChem BioAssay AID1508609 (The Scripps Research Institute Molecular Screening Center, 2020)
Screen size: about 6,700 compounds; fewer than 10 were called active.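 How the source made its calls: active means mean percent activation across replicates above the confirmation screen cutoff of 4.91%; inactive means the rest.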 These entries were drawn from the full list.

Molecular target: G-protein coupled receptor 151 (Homo sapiens) (UniProt Q8TDV0)
Experiment: GPR151 agonism via beta-arrestin recruitment – cell-based, PathHunter beta-arrestin, luminescence, confirmation (AID 1508609)
Settings: GPR151 PathHunter beta-arrestin cells, 90 min, at 11.2 µM, stronger effect = higher value, % of EA-reagent control over plate median

G-protein coupled receptor 151 (Homo sapiens), sequence (Q8TDV0 whole entry, looked up): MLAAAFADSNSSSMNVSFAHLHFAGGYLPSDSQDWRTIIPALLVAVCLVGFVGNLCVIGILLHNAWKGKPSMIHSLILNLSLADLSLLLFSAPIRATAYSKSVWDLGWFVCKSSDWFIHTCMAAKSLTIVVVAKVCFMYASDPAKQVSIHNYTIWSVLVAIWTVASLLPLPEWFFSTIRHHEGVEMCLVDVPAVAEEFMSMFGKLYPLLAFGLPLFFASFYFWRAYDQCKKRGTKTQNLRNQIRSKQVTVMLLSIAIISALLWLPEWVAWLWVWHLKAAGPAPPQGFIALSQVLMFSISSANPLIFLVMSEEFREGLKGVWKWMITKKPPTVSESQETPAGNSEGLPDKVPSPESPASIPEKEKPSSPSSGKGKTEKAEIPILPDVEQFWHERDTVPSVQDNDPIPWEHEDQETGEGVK

activation, inactive:
COC(=O)c1c(NC(=O)Nc2ccc(Cl)c(Cl)c2)sc2c1CCCC2 0.7%
O=C1NCCN(Cc2ccc(-c3ccccc3)cc2)C1CC(=O)N1CCCCC1 (stereo not drawn) 0.39%
Cc1ccc(C)c(CN2CCC(n3nccc3NC(=O)C(C)(C)C)CC2)c1 0.69%
CCn1c(COc2ccccc2)nnc1Sc1ccc([N+](=O)[O-])cc1C=O 0.71%
Cc1cc(N2CCOCC2)ccc1C=C1C(=O)c2ccccc2C1=O -0.77%
COC(=O)c1c(-c2ccccc2)csc1NC(=O)c1ccc(OC)c([N+](=O)[O-])c1 0.78%
Cc1ccc(C(=O)Oc2ccccc2/C=N/N=C2\NC(=O)C(CC(=O)O)S2)cc1 (stereo not drawn) -0.38%
Cc1ccc(S(=O)(=O)Cn2nnnc2CN2CCN(c3ccccc3F)CC2)cc1 1.76%
CCN(CC)c1nc(Nc2ccccc2)nc(Nc2ccccc2)n1 -0.22%
C=CCn1c2ccccc2c2nnc(SCc3[nH]c(=O)[nH]c3C(=O)CCCCC(=O)OCC)nc21 1.2%
COC(=O)c1cc(NC(=O)COc2ccc([N+](=O)[O-])cc2)cc(C(=O)OC)c1 0.64%
CC(C)COC(=O)c1ccc(NC(=O)C2C3C=CC(C3)C2C(=O)O)cc1 (stereo not drawn) 1.05%
O=C(N/N=C\C=C\c1ccccc1)c1ccccn1 -0.98%
COc1ccc(NC(=S)N2CCN(S(=O)(=O)c3ccc(F)cc3)CC2)c(OC)c1 -0.28%
Cc1cccn2c(=O)c3cc(C(=O)NC4CCCCC4)c(=N)n(C4CCCCC4)c3nc12 -0.69%
OCCC1CN(Cc2ccc3cc(F)ccc3n2)CCN1C1CCCC1 (stereo not drawn) 1.64%
O=C(Cn1c(=O)n(Cc2ccccc2)c(=O)c2ccccc21)c1ccccc1 1.26%
CCOc1c(Cl)cc(CNCc2ccccc2)cc1OC -0.5%
COC(=O)c1oc2ccc(Br)cc2c1NC(C)=O 0.35%
O=C(c1ccc(CNS(=O)(=O)c2ccc(Cl)cc2)cc1)N1CCCC1 1.92%
C=CCc1cccc(/C=N/NC(=O)CCC(=O)Nc2ccc(Br)cc2)c1O -0.44%
O=C(CN1CCOCC1)Nc1c(Cl)cc(Cl)cc1Cl 0.82%
CCOC(=O)c1ccc(NC(=O)c2ncn(-c3ccccc3)n2)cc1 0.02%
Cn1ncc2c(NNC(=O)Cc3cccc4ccccc34)ncnc21 0.44%
CCCCc1ccc(NC(=O)CN2C(=O)C(C)SC(C)C2=O)cc1 (stereo not drawn) 0.42%
COc1ccc(CCNc2cc(C)nc(Nc3cccc(N(C)C)c3)n2)cc1 0.06%
O=C(Nc1ccc(NC(=O)c2cccc3c(Br)cccc23)cc1)c1ccco1 1.13%
COC(=O)[C@@H]1CC(O)CN1C(=O)C12CC3CC(CC(C3)C1)C2 (stereo partly drawn) 0.35%
CC1=C(C(=O)Nc2cccc(F)c2)C(c2ccccn2)C2=C(CCCC2=O)N1 (stereo not drawn) 0.25%
NC(=S)N/N=C/c1ccc([N+](=O)[O-])cc1 -0.11%
CC(C)C(=O)NC(=S)Nc1ccccc1F 0.14%
COc1ccc(C2(NC(=O)CCn3cnc4sc(C)c(C)c4c3=O)CCCCC2)cc1 0.69%
CCC1=C(C)c2cc3nc(C(=O)OCc4ccccc4)c(C)c-3c(C)n2C1C (stereo not drawn) -0.16%
CCN(CC)C(=O)C1CCCN(c2cc(N)nc(N)n2)C1 (stereo not drawn) -0.11%
CCC1C(=O)NCCN1Cc1ccc2c(c1)CN(Cc1c[nH]c3ccccc13)CCO2 (stereo not drawn) 1.68%
CN1C(=O)c2ccc(N3C(=O)c4cccc([N+](=O)[O-])c4C3=O)cc2C1=O -0.57%
Cc1ccc[n+](-c2ncnc(N)c2[N+](=O)[O-])c1 -0.67%
COc1cccc(-c2ocnc2C(=O)Nc2ccc3nc(-c4cccnc4)oc3c2)c1 0.94%
O=C(c1cc([N+](=O)[O-])ccc1NC1CCCCC1)N1CCOCC1 -1.3%
C=CCN1C(=O)CC(C(=O)OC)C12CCN(C1CCN(C(=O)OCC)CC1)CC2 (stereo not drawn) -0.6%
Cc1cccc(-n2nc3c(c2NC(=O)CCC2CCCCC2)CS(=O)(=O)C3)c1C 0.42%
COc1ccc(C2C(C#N)=C(N)Oc3c2c(C)nn3-c2ccccc2)cc1 (stereo not drawn) 0.69%
CC(=O)c1ccc(NC(=O)c2ccc(CN(c3ccc(C)c(C)c3)S(C)(=O)=O)cc2)cc1 -0.1%
CC1CCCC(NCc2c(C(=O)O)n(Cc3ccc(Cl)cc3)c3ccccc23)C1C (stereo not drawn) 0.3%
Cc1cccc(C)c1-n1c(=S)sc2c(=O)n(-c3cccc(Cl)c3)c(SCC#N)nc21 2.02%
CCCCc1ccc(N=Cc2nc(-c3cccc4ccccc34)oc2O)cc1 -1.01%
Cc1ccc(N2C(=O)CC(N3CCN(Cc4ccc(Cl)cc4)CC3)C2=O)cc1Cl (stereo not drawn) 0.04%
Oc1ccc(Cn2cc[nH]c2=S)cc1 -0.7%
CC(C)NC(=O)/C=C/c1ccccc1Cl -0.37%
COc1ccc(C(=O)CSc2nc3sc4c(c3c(=O)n2-c2ccc(Cl)cn2)CCCC4)c(F)c1 -0.67%
NC(=O)C1CCN(C(=O)c2ccc(-c3ccccc3)cc2)CC1 -1.12%
COCCNC(=S)N1CCN(c2ccccc2OC)CC1 0.65%
Cc1ccc(-c2nnc(N3CCOCC3)c3ccccc23)cc1S(=O)(=O)N1CCN(C)CC1 -0.46%
CC(C)n1c(=O)[nH]c2c(C(N)=O)nc(-c3ccc(-c4ccccc4)cc3)nc21 -0.04%
COc1ccc(OC)c(/C=N/n2nnnc2N)c1 -0.17%
O=C(NCc1ccsc1)c1ccc(-n2cccc2)cc1 0.53%
C=CCc1ccccc1OCCN1CCNCC1 -0.14%
Cc1ccc(S(=O)(=O)NCC(c2cccnc2)N2CCN(c3ccc(F)cc3)CC2)cc1 (stereo not drawn) -0.45%
